Compounds with a hit are over-represented: about 3.5% of the library has one in this group of screens.
TEAD-YAP inh – TEAD-YAP interaction inhibition; HEK-TIYL cells, TEAD-Gal4/YAP UAS-luciferase luminescence; 1.4% of 640,000 active; inhibition, % at 9.12 µM; in the data active = inhibition above about 32%;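 also: 0% = median of test compound wells and 100% = reference inhibitor wells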
GPR151 activ – activates the human receptor GPR151. Q8TDV0. PathHunter beta-arrestin GPR151 cells, luminescence. activation, % at 11.2 µM. 1% of 650,000 active. AID 1508602; in the data active = activation above about 4.9%;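 also: 0% = median of compound wells and 100% = cells with positive control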
MITF inh – inhibitors of human MITF. O75030. AlphaScreen MITF homodimerization, bead proximity signal. inhibition, % at 2.6 µM. 0.91% of 650,000 active; in the data active = inhibition above about 50%;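 also: 0% = vehicle wells with protein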
FBW7 act – activators of human E3 ligase FBW7; Q969H0; normalized activity (activation), % at 26.1 µM; 0.13% of 650,000 active; AID 1259310; AlphaScreen FBW7–phospho-cyclin E peptide binding, activator screen; in the data active = normalized activity above about 1.9%;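 also: purified mutant Fbw7 with reduced substrate affinity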
Target sequence (Q969H0 whole entry, looked up): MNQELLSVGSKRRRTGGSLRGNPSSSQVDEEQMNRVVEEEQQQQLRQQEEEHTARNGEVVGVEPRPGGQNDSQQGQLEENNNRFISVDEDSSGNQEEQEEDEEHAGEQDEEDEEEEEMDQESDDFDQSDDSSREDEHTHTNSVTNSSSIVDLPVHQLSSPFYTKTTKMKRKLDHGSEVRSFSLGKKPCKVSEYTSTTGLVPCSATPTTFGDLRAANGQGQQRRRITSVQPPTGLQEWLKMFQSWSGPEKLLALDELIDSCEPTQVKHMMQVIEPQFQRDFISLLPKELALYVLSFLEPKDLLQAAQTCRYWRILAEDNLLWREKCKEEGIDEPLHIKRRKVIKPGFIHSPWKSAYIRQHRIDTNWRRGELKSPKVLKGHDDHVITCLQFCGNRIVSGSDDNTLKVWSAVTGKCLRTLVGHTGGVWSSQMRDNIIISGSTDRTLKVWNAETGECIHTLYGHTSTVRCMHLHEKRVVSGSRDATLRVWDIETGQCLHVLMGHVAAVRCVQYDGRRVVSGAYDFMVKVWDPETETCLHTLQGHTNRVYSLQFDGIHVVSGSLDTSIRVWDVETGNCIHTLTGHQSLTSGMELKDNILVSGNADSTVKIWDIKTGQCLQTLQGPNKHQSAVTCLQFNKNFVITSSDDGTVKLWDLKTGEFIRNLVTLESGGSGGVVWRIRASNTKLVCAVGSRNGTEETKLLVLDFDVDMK
* marks the source's active call; other numbers are inactive results; ! = a repeat was not active.

SMILES	TEAD-YAP inh	GPR151 activ	MITF inh	FBW7 act
OCCC1CCCCN1c1ccnc2c(-c3cccc(O)c3)cnn12 (stereo not drawn)	94.6*	-0.9	4.4	-0.3
Cc1cc(C(=O)N/N=C/c2cccc([N+](=O)[O-])c2)c2ccccc2n1	11.9	2.0	6.3	-0.1
COC(=O)c1ccc(/C=N/NC(=O)COc2ccc3ccccc3c2)cc1	-13.3	-0.2	2.8	0.0
Cc1ccc2cc(C=C(C#N)C#N)c(N(C)C)nc2c1	3.2	1.1	1.4	-0.1
COCCn1c(=NC(=O)c2cccc(OC)c2OC)sc2cc(OC)c(OC)cc21	-8.8	-2.0	-6.4	0.3
COc1ccc2cc3cc(C(=O)N4CCCCC4C)oc3nc2c1 (stereo not drawn)	35.9*	-2.7	-6.5	-0.2
CCOc1ccc(Br)cc1C1C2=C(CCCC2=O)N(CC(=O)O)C2=C1C(=O)CCC2	4.2	-0.1	-11.7	1.9*
c1ccc2c(OCCN3CCCCC3)cccc2c1	-1.0	0.1	-1.3	-0.1
Cc1ccc(C)c(-c2csc(NC(=O)c3cc([N+](=O)[O-])ccc3Cl)n2)c1	53.3*	-0.9	9.9	-0.1
COc1cccc(/C=N/NS(=O)(=O)c2ccccc2)c1OC	18.3	-0.6	21.5	0.7
COc1ccc(NC(=O)CSc2nc3ccccc3o2)cc1OC	32.6*	-1.9	0.9	0.5
Cc1ccc(Nc2nc(-c3c(C)nc4ccccn34)cs2)cc1	53.3*	1.8	14.9	0.0
O=C(Nc1cccc(O)c1)c1cc(-c2ccc(Br)cc2)on1	73.7*	-5.6	6.8	0.9
CN(Cc1c(F)cccc1Cl)C(=O)CCl	42.1*	-1.7	-3.1	-0.1
O=C(Oc1cccc(-c2cnc3ccccc3n2)c1)c1ccco1	42.9*	-0.7	1.6	-0.3
Cc1ccc(S(=O)(=O)N(C)c2ccc(C(=O)N3CCCCC3)cc2)cc1	12.9	1.1	3.7	0.0
Clc1cccc(CNCC2CCCO2)c1 (stereo not drawn)	0.1	0.4	-12.0	0.1
COc1ccc(N2C(=O)NC(=O)/C(=C/c3ccc(I)o3)C2=O)cc1	0.0	-0.2	68.6*	-0.3
Oc1ccc(/C=C/c2cc(O)cc(O)c2)cc1	89.1*!	-6.2	-6.3	0.5
O=c1c2c(nc3cc(-c4ccco4)[nH]n13)CCS2	-29.2	-2.0	88.8*	-0.2
COC(=O)c1c(NC(=S)Nc2cnccn2)sc2c1CCC(C)C2 (stereo not drawn)	-2.2	1.6	1.4	-0.2
CC12Oc3ccc(Cl)cc3C(NC(=S)N1c1cccc(Cl)c1)C2C(=O)Nc1ccc(Cl)cc1 (stereo not drawn)	0.2	0.9	20.1	0.3
Cc1cc(C)n(CCNC2CCN(c3cccc(NC(=O)CC4CCCC4)c3)CC2)n1	41.5*	-1.3	-8.0	0.0
Cc1ccc(C(=O)N/C(=C/C=C/c2ccccc2)C(=O)N2CC3CC(C2)c2cccc(=O)n2C3)cc1C (stereo not drawn)	-3.1	-0.9	0.5	0.0
CC1CCN(C(=O)C2CCN(Cc3ccccc3O)CC2)CC1	3.4	-1.0	38.2	0.8
SMILES	TEAD-YAP inh	GPR151 activ	MITF inh	FBW7 act
CC[C@]1(O)C[C@H]2CN(CCc3c([nH]c4ccccc34)[C@H](C)[C@H]2c2cc3c(cc2OC)N(C=O)[C@H]2[C@@](O)(C(=O)OC)[C@H](C)[C@]4(CC)C=CCN5CC[C@]32[C@@H]54)C1	56.2*	2.4	4.3	0.0
NC(=O)c1ccc(-c2cc(NCCc3ccc(O)cc3)nc(N)n2)cc1	-13.5	-1.8	-7.8	0.1
CC1CCCN(c2ccc3nc4ccccc4c(=O)n3n2)C1 (stereo not drawn)	71.4*	-4.3	8.8	0.4
CCOc1cc(/C=C(/C#N)C(=O)NCc2ccccc2)ccc1OC	3.8	-0.4	3.8	0.0
CCCCOc1c(Cl)cc(C(=O)O)cc1OC	3.5	-0.2	0.8	0.0
Cc1cc(C(=O)N/N=C/c2c(O)ccc3cc([N+](=O)[O-])ccc23)n[nH]1	-0.2	-1.4	2.0	0.0
CC1CCc2nc(NC(=O)CSc3nc4ccccc4o3)sc2C1 (stereo not drawn)	66.6*	2.0	0.8	-0.1
CCc1ccc(C2C(C#N)=C(N)N(c3ccc(Br)cc3C)C3=C2C(=O)CCC3)s1 (stereo not drawn)	-6.5	-0.8	2.4	0.0
CC(=O)Nc1ccc(NC(=O)C2CC=CCC2C(=O)O)cc1 (stereo not drawn)	1.0	-1.0	-4.8	-0.1
c1ccc(-n2cnc3c(NCc4nc5ccccc5[nH]4)nc(N4CCN(Cc5ccc6c(c5)OCO6)CC4)nc32)cc1	71.0*	-0.2	16.5	0.0
COc1ccc(O)c(C2NN=C(c3ccccc3)S2)c1 (stereo not drawn)	41.7*	-1.2	-0.2	0.0
COc1cc([N+](=O)[O-])cc(/C=N/NC(=O)c2ccccc2O)c1O	-13.0	-0.1	78.7*	-0.2
Cn1c(SCc2nc(-c3cccs3)no2)nnc1-c1ccco1	4.4	2.1	9.2	0.1
Cc1ccc(N2C(=O)/C(=C/c3ccc(N(C)C)cc3)N=C2c2ccccc2F)c(C)c1	67.6*	2.1	-9.9	0.1
O=C(CCl)Nc1ccc(Cl)c([N+](=O)[O-])c1	73.9*	-0.2	-6.1	0.0
Cc1ccc(CNC(=O)CSC2=Nc3ccccc3C3=NC(C(C)C)C(=O)N23)cc1 (stereo not drawn)	-7.5	1.1	-8.3	0.1
CC1=CC(=O)C=C(C)C1=NOC(=O)c1ccc(Cl)cc1	7.9	-0.2	72.6*	0.1
Nc1cccc(-c2cccc(C(=O)NCCN3CCOCC3)n2)c1	4.4	0.4	-5.4	0.1
COc1cncc(-c2cnc3ccc(NC4CCOCC4)nn23)c1	42.4*	1.3	11.1	-0.5
COc1ccc(C2CC(=O)C=C(Nc3cc(Cl)ccc3O)C2)cc1 (stereo not drawn)	2.9	-0.4	3.7	2.1*
Cc1ccc(C(=O)/C=C/C=C/C=C/N(C)C)o1	-4.2	-0.6	15.9	-0.4
COc1ccccc1-c1c(C)nn2c(NCc3ccccc3)cc(C)nc12	1.3	-0.8	10.8	0.1
CCOC(=O)c1ccc(NC(=O)c2ccc(C)c(S(=O)(=O)N3CCOCC3)c2)cc1	36.8*	1.0	2.9	0.0
Fc1ccc(Nc2ccn3ncc(-c4ccsc4)c3n2)cc1Cl	5.0	1.4	-2.9	2.0*
Cc1ccc(COc2ccc(CO)cc2Cl)cc1	33.2*	-1.5	6.8	0.4
SMILES	TEAD-YAP inh	GPR151 activ	MITF inh	FBW7 act
COc1cc(C2CC(=O)c3c(ccc4ccccc34)N2)ccc1O (stereo not drawn)	8.3	0.3	-7.1	-0.1
Cc1ccc(C)c(NC(=O)CN(C)C(=O)CCl)c1	72.6*	-1.1	-0.5	-0.1
COc1ccc(Cl)cc1C(=O)Nc1ccc2oc(-c3ccc(C(C)(C)C)cc3)nc2c1	38.0*	-0.2	8.1	0.5
COc1cccc2c1OC1(CCN(C(=O)C3CCCC3)CC1)OC2	3.6	-1.0	11.7	-0.2
CCOC(=O)N(c1ccccc1)S(=O)(=O)c1ccc(C)cc1	7.2	-0.3	2.7	0.1
CC12CCC(C(=O)N(CCCCN3C(=O)C4CCC(C)(C3=O)C4(C)C)C1=O)C2(C)C	8.7	0.5	9.4	-0.2
O=C(Nc1cnc2ccccc2c1)c1ccccc1Cl	77.6*	-6.0	-15.1	-0.1
Cc1ccc(C2CC(c3cccs3)=NN2C(=O)CSc2nnc(CNC(=O)COc3ccccc3)n2Cc2ccccc2)cc1 (stereo not drawn)	-15.1	0.4	-12.7	-0.1
COc1cc(Nc2nc(Nc3ccccn3)nc3c2ncn3-c2ccsc2)cc(OC)c1OC	31.1	1.6	7.0	0.1
O=[N+]([O-])c1nn(-c2ccc3c(c2)OCCO3)n(O)c1=Nc1ccccc1	88.8*	-1.2	0.0	-0.3
Cc1cccc2c3c([nH]c12)C(=O)N(C)CCC3	-16.1	0.2	-4.1	-0.2
COc1cc(OC)cc(-c2nc3cnccn3c2NCc2ccco2)c1	-7.7	-0.9	-3.7	0.1
N#Cc1cc(N)c(Nc2ccccc2)cc1C#N	-3.7	2.5	-0.3	0.4
